Source: PubChem BioAssay (Tox21)
Inconclusive results are not listed. The source made the active and inactive calls. Unless noted, the call rests on the fitted dose curve; in most records, active means well fitted curve in the direction sought with a large enough effect in the repeat runs; inconclusive means weak or mixed curves; inactive means no such curve, though single readings can be large; an effect the other way counts as inactive or inconclusive.

Columns and labels:
[1] = qHTS assay to identify aromatase inhibitors - cell viability counter screen (AID 743084);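 further: cells stimulated with testosterone during compound exposure; nearly all actives have a fitted effect of over 55% in size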
[2] = target: Aryl hydrocarbon receptor (Homo sapiens) (UniProt P35869); test: qHTS assay to identify small molecule that activate the aryl hydrocarbon receptor (AhR) signaling pathway (AID 743085);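 further: HG2L7.5c1 human HepG2 liver cells with stably integrated DRE-driven firefly reporter; series mostly up to about 70 µM; nearly all actives have a fitted effect of over 15% in size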
Sequence of Aryl hydrocarbon receptor (Homo sapiens) (P35869 whole entry, looked up): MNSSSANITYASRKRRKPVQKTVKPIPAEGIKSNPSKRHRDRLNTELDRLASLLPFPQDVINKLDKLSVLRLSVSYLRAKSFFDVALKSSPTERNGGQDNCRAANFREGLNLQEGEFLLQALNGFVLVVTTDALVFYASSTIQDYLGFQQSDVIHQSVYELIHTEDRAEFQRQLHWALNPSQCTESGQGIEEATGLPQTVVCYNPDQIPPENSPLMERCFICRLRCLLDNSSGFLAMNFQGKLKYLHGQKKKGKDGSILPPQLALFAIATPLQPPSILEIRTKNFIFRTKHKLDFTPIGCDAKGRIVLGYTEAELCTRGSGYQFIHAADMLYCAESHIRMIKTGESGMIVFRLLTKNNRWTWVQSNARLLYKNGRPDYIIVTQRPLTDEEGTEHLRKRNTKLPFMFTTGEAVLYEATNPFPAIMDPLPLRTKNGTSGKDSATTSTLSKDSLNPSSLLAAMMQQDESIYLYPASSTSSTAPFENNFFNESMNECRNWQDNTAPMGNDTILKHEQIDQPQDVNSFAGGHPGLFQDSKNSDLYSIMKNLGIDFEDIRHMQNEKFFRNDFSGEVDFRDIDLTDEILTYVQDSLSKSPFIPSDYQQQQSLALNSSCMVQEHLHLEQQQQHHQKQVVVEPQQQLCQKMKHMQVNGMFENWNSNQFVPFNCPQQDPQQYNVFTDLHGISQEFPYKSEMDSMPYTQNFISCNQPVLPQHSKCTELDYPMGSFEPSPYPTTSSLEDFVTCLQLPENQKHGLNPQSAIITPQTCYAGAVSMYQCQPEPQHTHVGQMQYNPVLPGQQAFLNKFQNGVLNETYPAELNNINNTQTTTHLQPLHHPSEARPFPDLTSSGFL
In short: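 Measured in HG2L7.5c1 cells: CellTiter-Fluor signal (30 min incubation, 37C) for viability, then luciferase luminescence (30 min, room temperature). Compound contact time was 24 h at 37C, following a 5 h pre-incubation.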

[3] = qHTS assay to identify small molecule that activate the aryl hydrocarbon receptor (AhR) signaling pathway - cell viability counter screen (AID 743086);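 further: HepG2 liver cells carrying the AhR DRE luciferase reporter; series mostly up to about 70 µM; nearly all actives have a fitted effect of over 45% in size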
In short: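 HepG2-AhR-luc (HG2L7.5c1) cells, 4000/well, treated 24 h at 37 C with compound; viability measured as CellTiter-Fluor fluorescence after 30 min in the same wells as the luciferase read.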

[4] = target: Peroxisome proliferator-activated receptor gamma (Homo sapiens) (UniProt P37231); test: qHTS assay to identify small molecule agonists of the peroxisome proliferator-activated receptor gamma (PPARg) signaling pathway (AID 743094; active means well fitted activation curve with a large enough effect in the signal ratio in the repeat runs, not every such curve was filed as active; the % refers to the signal ratio)
Sequence of Peroxisome proliferator-activated receptor gamma (Homo sapiens) (P37231 whole entry, looked up): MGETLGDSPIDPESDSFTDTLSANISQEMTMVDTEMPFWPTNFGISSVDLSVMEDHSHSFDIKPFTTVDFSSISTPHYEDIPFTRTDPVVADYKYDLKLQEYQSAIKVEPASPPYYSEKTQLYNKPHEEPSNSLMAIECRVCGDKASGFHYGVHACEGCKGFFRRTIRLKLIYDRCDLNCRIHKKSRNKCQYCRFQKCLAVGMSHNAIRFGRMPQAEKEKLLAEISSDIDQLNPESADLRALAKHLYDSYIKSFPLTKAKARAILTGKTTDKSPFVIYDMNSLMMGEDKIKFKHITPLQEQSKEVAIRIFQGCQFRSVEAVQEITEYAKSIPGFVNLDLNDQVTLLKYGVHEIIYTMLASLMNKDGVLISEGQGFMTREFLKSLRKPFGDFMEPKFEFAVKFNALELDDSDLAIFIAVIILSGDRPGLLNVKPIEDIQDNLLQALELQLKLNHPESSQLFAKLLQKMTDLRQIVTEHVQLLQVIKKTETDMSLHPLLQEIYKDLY
In short: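 Fluorescence-based beta-lactamase readout in HEK293H PPARg UAS-bla cells after 17 h compound exposure (37C) and 1 h B/G FRET substrate incubation at room temperature.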

[5] = target: Peroxisome proliferator-activated receptor gamma (Homo sapiens) (UniProt P37231); test: qHTS assay to identify small molecule antagonists of the peroxisome proliferator-activated receptor gamma (PPARg) signaling pathway (AID 743191; calls by dose curve; further: series mostly up to about 63 µM; nearly all actives have a fitted effect of over 30% in size)
In short: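 GeneBLAzer PPARg UAS-bla HEK293H cells, 5 h post-plating, exposed to compounds 17 h at 37C. LiveBLAzer B/G FRET substrate added for 1 h at room temperature; beta-lactamase reporter read by fluorescence intensity.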

[6] = qHTS assay to identify small molecule antagonists of the peroxisome proliferator-activated receptor gamma (PPARg) signaling pathway - cell viability counter screen (AID 743194); further: nearly all actives have a fitted effect of over 55% in size
In short: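 Cytotoxicity counter screen in PPARg-bla HEK293H cells, same wells as reporter assay. Compounds plus 50 nM rosiglitazone (final) for 17 h at 37 C, then viability read by CellTiter-Glo luminescence.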

[7] = qHTS assay for small molecule agonists of the antioxidant response element (ARE) signaling pathway (AID 743202; active means well fitted activation curve with a large enough effect in the signal ratio in the repeat runs, not every such curve was filed as active; the % refers to the signal ratio)
In short: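 HepG2 ARE-bla cells; 16 h treatment at 37 C; FRET-based beta-lactamase fluorescence read after 2 h substrate incubation at room temperature.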

[8] = qHTS assay for small molecule agonists of the antioxidant response element (ARE) signaling pathway - cell viability counter screen (AID 743203; calls by dose curve; further: nearly all actives have a fitted effect of over 55% in size)
In short: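 Parallel cytotoxicity read-out for the ARE-bla screen: HepG2 reporter cells, 16 hrs with compounds, then CellTiter-Glo luminescence.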

[9] = qHTS assay for small molecule activators of the heat shock response signaling pathway - cell viability counter screen (AID 743209); further: nearly all actives have a fitted effect of over 50% in size
In short: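 To flag cytotoxic compounds, HSE-bla HeLa cells plated at 1500 cells/well were dosed for 5 h at 37 C, followed by the reporter FRET read and then CellTiter-Glo, with luminescence recorded 30 min after reagent addition.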

[10] = qHTS assay for small molecule activators of the heat shock response signaling pathway (AID 743210; active means well fitted activation curve with a large enough effect in the signal ratio in the repeat runs, with a control signal flat, not every such curve was filed as active; the % refers to the signal ratio;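 further: HeLa cells with beta-lactamase reporter driven by heat shock elements; series mostly up to about 63 µM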)
In short: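 Following overnight attachment, HSE-bla HeLa cells received test compounds for 5 h at 37 C; beta-lactamase activity was then detected via FRET substrate fluorescence.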

[11] = qHTS assay to identify small molecule agonists of the peroxisome proliferator-activated receptor delta (PPARd) signaling pathway - cell viability counter screen (AID 743211); further: nearly all actives have a fitted effect of over 55% in size
In short: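 Following 5 h plating at 37 C and 5% CO2, PPARd UAS-bla HEK293H cells took up test compounds for 17 h. Viability was quantified by luminescence 30 min after CellTiter-Glo addition at room temperature.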

[12] = target: Peroxisome proliferator-activated receptor delta (Homo sapiens) (UniProt Q03181); test: qHTS assay to identify small molecule agonists of the peroxisome proliferator-activated receptor delta (PPARd) signaling pathway (AID 743212; calls by dose curve)
Sequence of Peroxisome proliferator-activated receptor delta (Homo sapiens) (Q03181 whole entry, looked up): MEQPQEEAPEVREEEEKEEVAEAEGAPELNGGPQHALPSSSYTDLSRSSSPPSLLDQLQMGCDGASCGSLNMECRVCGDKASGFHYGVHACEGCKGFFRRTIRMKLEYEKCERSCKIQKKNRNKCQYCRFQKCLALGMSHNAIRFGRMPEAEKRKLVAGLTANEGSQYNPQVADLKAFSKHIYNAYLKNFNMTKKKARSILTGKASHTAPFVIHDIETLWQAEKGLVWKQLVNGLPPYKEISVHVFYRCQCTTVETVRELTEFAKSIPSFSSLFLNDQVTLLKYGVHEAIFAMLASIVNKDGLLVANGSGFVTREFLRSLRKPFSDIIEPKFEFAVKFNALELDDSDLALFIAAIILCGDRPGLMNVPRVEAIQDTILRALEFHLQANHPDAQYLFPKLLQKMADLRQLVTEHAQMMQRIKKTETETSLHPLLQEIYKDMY
In short: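 Tox21 library screened in GeneBLAzer PPARd UAS-bla HEK293H cells. After compound treatment at 37 C, a FRET-based beta-lactamase substrate was applied for 2 h and fluorescence recorded.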

[13] = qHTS assay to identify small molecule antagonists of the peroxisome proliferator-activated receptor delta (PPARd) signaling pathway - cell viability counter screen (AID 743213); further: nearly all actives have a fitted effect of over 50% in size
In short: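 HEK293H PPARd UAS-bla cells, 5 h pre-incubation, compound + L165041 300 nM final, 17 h 37 C; B/G FRET substrate 2 h RT; then CellTiter-Glo 30 min RT, luminescence.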

[14] = target: Peroxisome proliferator-activated receptor delta (Homo sapiens) (UniProt Q03181); test: qHTS assay to identify small molecule antagonists of the peroxisome proliferator-activated receptor delta (PPARd) signaling pathway (AID 743215; active means well fitted inhibition curve with a large enough effect in the signal ratio in the repeat runs, not every such curve was filed as active; the % refers to the signal ratio;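 further: cells stimulated with agonist L165041 at 300 nM final during compound exposure; series mostly up to about 62 µM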)
In short: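 Screen format: qHTS, antagonist mode. HEK293H PPARd-bla cells received compound and 300 nM L165041 (final), 17 h, 37 C. Beta-lactamase detected via FRET substrate fluorescence, 2 h, room temperature.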

[15] = target: Bile acid receptor (Homo sapiens) (UniProt Q96RI1); test: qHTS assay to identify small molecule antagonists of the farnesoid-X-receptor (FXR) signaling pathway (AID 743217; active means well fitted inhibition curve with a large enough effect in the signal ratio in the repeat runs, not every such curve was filed as active; the % refers to the signal ratio)
Sequence of Bile acid receptor (Homo sapiens) (Q96RI1 whole entry, looked up): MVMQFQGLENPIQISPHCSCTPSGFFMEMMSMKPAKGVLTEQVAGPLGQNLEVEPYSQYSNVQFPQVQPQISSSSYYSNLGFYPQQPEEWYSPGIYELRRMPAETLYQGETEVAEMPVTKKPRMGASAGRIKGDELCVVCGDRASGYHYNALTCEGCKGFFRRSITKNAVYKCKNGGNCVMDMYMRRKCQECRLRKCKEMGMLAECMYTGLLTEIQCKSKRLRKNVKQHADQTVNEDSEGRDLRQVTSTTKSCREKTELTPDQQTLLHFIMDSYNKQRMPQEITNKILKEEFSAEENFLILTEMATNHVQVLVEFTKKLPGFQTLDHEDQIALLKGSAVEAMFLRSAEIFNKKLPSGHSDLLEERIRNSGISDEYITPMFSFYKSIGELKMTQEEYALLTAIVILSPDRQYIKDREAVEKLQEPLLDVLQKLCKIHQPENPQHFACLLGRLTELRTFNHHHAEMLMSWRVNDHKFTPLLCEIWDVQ
In short: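 Quantitative HTS, beta-lactamase reporter format: FXR-UAS-bla HEK 293T cells co-treated 16 h at 37 °C with compounds and 50 uM final chenodeoxycholic acid, then read by B/G FRET fluorescence.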

[16] = qHTS assay to identify small molecule agonists of the farnesoid-X-receptor (FXR) signaling pathway - cell viability counter screen (AID 743218); further: nearly all actives have a fitted effect of over 45% in size
In short: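 Same-well cytotoxicity check on FXR-UAS-bla HEK 293T cells: 5 h attachment, 16 h compound at 37 C, CellTiter-Glo luminescence read at room temperature after 30 min.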

[17] = target: Bile acid receptor (Homo sapiens) (UniProt Q96RI1); test: qHTS assay to identify small molecule agonists of the farnesoid-X-receptor (FXR) signaling pathway (AID 743220; active means well fitted activation curve with a large enough effect in the signal ratio in the repeat runs, not every such curve was filed as active; the % refers to the signal ratio)
In short: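 FXR-UAS-bla HEK 293T cells carrying a UAS-driven beta-lactamase reporter were plated for 5 h at 37C/5% CO2, then exposed to DMSO-dissolved Tox21 10K compounds for 16 h at 37C. A LiveBLAzer B/G FRET substrate was loaded for 2 h at room temperature before fluorescence reading.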

[18] = qHTS assay to identify small molecule antagonists of the farnesoid-X-receptor (FXR) signaling pathway - cell viability counter screen (AID 743221; active means well fitted cell-killing curve with a large enough effect in the repeat runs, not every such curve was filed as active; further: nearly all actives have a fitted effect of over 50% in size)
In short: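 Compound effects on cell number were measured as CellTiter-Glo luminescence in HEK 293T cells expressing FXR-UAS-bla, after 16 h at 37 C with 50 uM CDCA (final).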

[19] = target: Vitamin D3 receptor (Homo sapiens) (UniProt P11473); test: qHTS assay to identify small molecule agonists of the vitamin D receptor (VDR) signaling pathway (AID 743222; calls by dose curve)
Sequence of Vitamin D3 receptor (Homo sapiens) (P11473 whole entry, looked up): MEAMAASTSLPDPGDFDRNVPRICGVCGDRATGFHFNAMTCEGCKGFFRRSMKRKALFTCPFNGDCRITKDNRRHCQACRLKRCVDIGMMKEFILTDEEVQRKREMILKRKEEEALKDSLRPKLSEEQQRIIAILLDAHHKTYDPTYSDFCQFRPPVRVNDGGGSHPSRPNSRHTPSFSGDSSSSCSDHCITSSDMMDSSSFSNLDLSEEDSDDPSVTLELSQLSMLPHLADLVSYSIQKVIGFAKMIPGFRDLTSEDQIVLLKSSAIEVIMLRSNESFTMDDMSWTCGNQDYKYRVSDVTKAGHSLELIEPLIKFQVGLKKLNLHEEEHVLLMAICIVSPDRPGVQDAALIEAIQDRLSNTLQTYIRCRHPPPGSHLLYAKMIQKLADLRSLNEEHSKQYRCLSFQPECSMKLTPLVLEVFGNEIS
In short: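 Using LiveBLAzer B/G FRET detection, agonism was scored in VDR-bla cells exposed overnight (16 h, 37C) to DMSO-dissolved compounds; substrate incubation was 2 h at room temperature.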

[20] = target: Vitamin D3 receptor (Homo sapiens) (UniProt P11473); test: qHTS assay to identify small molecule antagonists of the vitamin D receptor (VDR) signaling pathway (AID 743223; active means well fitted inhibition curve with a large enough effect in the signal ratio in the repeat runs, not every such curve was filed as active; the % refers to the signal ratio)
In short: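 Beta-lactamase activity in VDR-bla cells is measured by FRET substrate fluorescence (2 h, room temperature) after cells spend 16 h at 37C with test compound and 3 nM final 1alpha,25-dihydroxyvitamin D3.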

Measured: Potency

CCCCC(CC)(CO)CO
inactive: all assays above

O=C(C(=O)c1ccc(Br)cc1)c1ccc(Br)cc1
inactive: all assays above

CC(=O)Nc1ccc(/C=N/NC(N)=S)cc1
not listed: [15] | [17]
inactive: all other assays above

CCCCOC(O)CC (configuration not stated)
not listed: [13]
inactive: all other assays above

N#CCc1cccc(C(F)(F)F)c1
not listed: [13] | [19] | [20]
inactive: all other assays above

Nc1nc(N)c(-c2ccccc2)s1
not listed: [8] | [12] | [14] | [19] | [20]
inactive: all other assays above

Cc1ccc(C)o1
not listed: [12]
inactive: all other assays above

CC(=O)/C(C)=C/C1C(C)=CCCC1(C)C (configuration not stated)
not listed: [9] | [13] | [15] | [17] | [19] | [20]
inactive: all other assays above
